# An excerpt weighted towards active compounds, which were near 7.3% of everything screened.
# Rab9 prom act: activators of Rab9 promoter; Huh7 Rab9 promoter-luciferase reporter, luminescence, 24 h; Potency, µM (titrated, usually from 9.22 µM), hits mostly activators; 320,000 compounds, 2.8% hits; note: nearly all actives have a fitted effect of over 60% in size
#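 Using Huh7 cells stably transfected with Rab9 promoter–luciferase, compounds were incubated 24 h at 37 °C, 5% CO2; luciferase luminescence was read 10 min after reagent addition.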
# FLuc counter: inhibits or activates purified firefly luciferase, miR-21 counter-screen | AID 588342 | Potency, µM (titrated, usually from 57.5 µM), usual class: inhibitors | 360,000 compounds, 6.9% hits | purified FLuc, Km substrates, luminescence inhibition | P08659; note: nearly all actives have a fitted effect of over 55% in size
# Target sequence (P08659 whole entry, looked up): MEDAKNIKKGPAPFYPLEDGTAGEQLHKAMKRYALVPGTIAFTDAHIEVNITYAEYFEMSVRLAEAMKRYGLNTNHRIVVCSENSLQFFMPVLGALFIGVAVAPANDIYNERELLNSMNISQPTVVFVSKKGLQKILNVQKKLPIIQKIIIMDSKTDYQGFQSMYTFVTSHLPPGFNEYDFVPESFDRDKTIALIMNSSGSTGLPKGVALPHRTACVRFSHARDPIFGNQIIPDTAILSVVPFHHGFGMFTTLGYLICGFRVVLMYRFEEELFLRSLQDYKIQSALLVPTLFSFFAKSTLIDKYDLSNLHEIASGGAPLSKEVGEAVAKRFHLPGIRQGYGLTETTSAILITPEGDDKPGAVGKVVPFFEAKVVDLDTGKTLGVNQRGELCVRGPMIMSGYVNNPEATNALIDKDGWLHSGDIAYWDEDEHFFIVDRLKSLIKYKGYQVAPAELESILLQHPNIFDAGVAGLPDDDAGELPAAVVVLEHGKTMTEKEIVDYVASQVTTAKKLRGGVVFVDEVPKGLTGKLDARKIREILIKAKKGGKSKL
#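 Purified P. pyralis luciferase, 10 nM final, with Km-level 10 uM D-luciferin and 10 uM ATP in 50 mM Tris acetate pH 7.5, 10 mM Mg acetate, 0.01% Tween-20, 0.05% BSA; 6-point qHTS titration about 60 µM downward; luminescence read.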
# NPC1 prom act: activates the NPC1 promoter | Huh7 NPC1 promoter luciferase reporter, 24 h | AID 485313 | 320,000 compounds, 2.4% hits | Potency, µM (series often up to 9.22 µM), usual class: activators; note: nearly all actives have a fitted effect of over 60% in size
#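 In 1536-well qHTS, Huh7 cells harboring an NPC1 promoter–luciferase construct received compound for 24 h; activation was quantified by luminescence following luciferase reagent addition.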
# SMN2 splice up: increases expression of the SMN2 splice variant | AID 1458 | Potency, µM (highest dose often 46.1 µM), actives largely listed as activators | 210,000 compounds, 2.8% hits | HEK293 SMN2-luciferase splicing reporter, luminescence, 30-36 h; note: nearly all actives have a fitted effect of over 55% in size
#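 HEK293 cells carry an SMN2 […]–luciferase reporter in which exon 7 inclusion puts luciferase in frame. Cells were plated 10-12 h before compound addition, then incubated 30-36 h at 37C. ONE-Glo luminescence was read; sodium butyrate at 4.5 mM final served as control.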
# p53 reactivation: mutant p53 re-activation in reporter cells; 320,000 compounds, 0.063% hits; AID 504706; H1299 p53-A138V BP100-luciferase reporter, luminescence, 24 h; Potency, µM (titrated, usually from 92.2 µM), most hits filed as activators; note: nearly all actives have a fitted effect of over 45% in size
#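 H1299 (p53-null), stable ts p53-A138V + BP100-Luc; 1000 cells/well, Opti-MEM/10% FBS; cpd 4 pt, 1:5; 24 h, 37 deg C, 5% CO2; detection reagent 10 min RT; luminescence.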
# ELG1 genotoxic: inducers of genotoxicity in HEK293T ELG1-luciferase cells | 330,000 compounds, 1.3% hits | HEK293T ELG1-luciferase reporter, luminescence, 16 h | Potency, µM (titrated, usually from 46 µM), actives largely listed as activators; note: nearly all actives have a fitted effect of over 60% in size
#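 Screening used a luciferase reporter fused to human ELG1 in HEK293T cells. Luminescence was read on a CCD plate imager after 16 hr exposure and 30 min ONE-Glo incubation.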
# Numbers stand for hits; – = inactive; ? = inconclusive; · = not tested or not shown; [ ] = dose if it differs, or a comment. Calls come from the whole dose curve; as a rule, active = well fitted curve in the direction sought with a large enough effect; inconclusive = small, poorly fitted or top-dose-only effect, or another doubt; inactive = no such curve, though single readings can be large; an effect the other way counts as inactive or inconclusive.
SMILES,Rab9 prom act,FLuc counter,NPC1 prom act,SMN2 splice up,p53 reactivation,ELG1 genotoxic
Cc1cc(N2CCCC2)ccc1/C=C1/C(=O)N(C)C(=S)N1C,–,–,–,–,–,–
O=C(CCSCc1ccccc1)Nc1ccc2c(c1)OCCO2,–,9.5µM,–,·,–,–
COc1ccc(/C=C2\SC(N)=NC2=O)cc1Br,–,?,–,·,–,–
CCN(CC)c1ccc(/C=N/NC(=O)CNC(=O)c2ccc3c(c2)OCCO3)cc1,–,17µM,–,·,?,–
COc1cccc(COc2ccc3ccc(=O)oc3c2)c1,3.2µM,13µM,?,·,?,?
COc1cc(/C=C/c2ccc3c([N+](=O)[O-])cccc3n2)ccc1OCC(=O)O,–,3.4µM,–,·,–,–
Cc1cc(C)n(CCc2nc(-c3cc4ccccc4o3)cs2)n1,–,17µM,–,–,–,–
CCS(=O)(=O)C1=NSC2=NC(=O)/C(=C\c3ccc(OC(=O)c4ccco4)c(OC)c3)C(=N)N21,–,21µM,–,·,–,–
CCC(C)c1ccc(NC(=O)C2=CC=CN3CCS(=O)(=O)N=C23)cc1 (stereo unspecified),?,2.1µM,–,·,–,?
Cc1cc(C(=O)Nc2ccccc2C(=O)O)oc1C,–,19µM,–,·,–,–
C/C(=N\NC(=O)c1ccc(Cl)cc1)c1cccnc1,?,17µM,?,·,–,?
Nc1nc(SCC(=O)Nc2ccccc2)[nH]c(=O)c1-c1ccccc1,–,–,–,–,–,–
Cn1ccc(C(=O)OCC(=O)c2ccccc2)n1,–,26.9µM,–,·,–,?
CC1N/C(=C\C(=O)c2ccccc2)N(O)C1(C)C (stereo unspecified),1.4µM,8.5µM,2.2µM,?,–,8.2µM
CN(C)/C=C/C(=O)c1ccc(Br)s1,–,?,–,–,–,?
COc1ccc(-c2nnc(SCc3ccccc3F)o2)cc1OC,?,24µM,–,–,–,–
COc1ccc(-c2nc3ccccc3n3c(-c4ccccc4)c4c(=O)n(C)c(=O)n(C)c4c23)cc1OC,·,–,·,–,·,·
CC(NC(=O)Cc1cccs1)C(c1cccs1)N1CCN(c2ccccc2F)CC1 (stereo unspecified),–,–,–,·,–,–
Cn1ccnc1SCC(=O)c1c[nH]c2ccccc12,3.5µM,19µM,4µM,18µM,–,10µM
CCC(CC)c1nn2c(=O)cc(COc3ccc(NC(=O)c4ccccc4C)cc3)nc2s1,·,–,·,–,·,·
CCOc1ccc(/C=N/NC(=O)c2cc(-c3ccccc3)nc3ccccc23)cc1O,–,15.1µM,–,·,–,–
Cc1cccc(N2C(=O)C(CC(=O)Nc3cccc(F)c3)N(Cc3cccs3)C2=O)c1 (stereo unspecified),·,–,·,·,·,·
CN1c2ccccc2C(O)=C(C(=S)Nc2ccc(Cl)cc2)S1(=O)=O,–,19µM,–,–,–,–
O=C(O)/C=C(\Oc1ccccc1)C1(O)CCCCC1,–,–,–,·,–,–
COc1cc(/C=N/Nc2nc(Nc3ccccc3)nc(-n3nc(C)cc3C)n2)cc(OC)c1OC,–,2.7µM,–,–[1.84 µM],?,–
SMILES,Rab9 prom act,FLuc counter,NPC1 prom act,SMN2 splice up,p53 reactivation,ELG1 genotoxic
CCOc1ccc2nc(N3CCCC(C(=O)Nc4cccc(Cl)c4C)C3)sc2c1 (stereo unspecified),·,3.38µM,·,7.94µM,·,·
Cc1ccc(NC(=O)CCSc2nc(-c3ccco3)cc(C(F)(F)F)n2)cc1F,·,–,·,–,·,·
CCOc1cccc(C2/C(=C(/O)c3ccc4c(c3)CC(C)O4)C(=O)C(=O)N2CCN2CCOCC2)c1 (stereo unspecified),–,–,–,·,–,–
CCCOc1ccc(C2c3c(-c4ccccc4O)n[nH]c3C(=O)N2Cc2ccncc2)cc1OCC (stereo unspecified),·,–,·,–,·,·
CCN(CC)c1ccc(/C=N/Nc2nc(C)cc(C)n2)cc1,–,?,–,·,–,–
O=C(CC(SCCO)c1ccc2c(c1)OCO2)c1ccco1 (stereo unspecified),?,4.8µM,?,–,?,?
N=C1S/C(=C\c2ccc(-c3ccccc3C(=O)O)o2)C(=O)N1c1ccc2c(c1)OCO2,–,9.5µM,–,·,–,–
Cc1cc(NC(=O)c2cc(S(=O)(=O)N3CCCCC3)ccc2C)n(-c2ccccn2)n1,–,–,–,–,–,–
NS(=O)(=O)c1ccc(CCNC(=O)COC(=O)CCc2ccccc2)cc1,–,–,–,–,–,–
Cc1ccc(-c2cc(-c3nnc(SCC(=O)N(C)CCC#N)n3N)c3ccccc3n2)cc1,–,10.7µM,–,–,–,–
O=C(Nc1ccc2nc(-c3cccnc3)[nH]c2c1)C1CCCCC1,–,12µM,–,–,–,–
COc1cc(NC(=O)c2nn(C)c3c2COc2ccccc2-3)cc(OC)c1OC,·,–,·,·,·,·
C=CCN=Cc1c(C)[nH]n(-c2ccccc2)c1=O,3.5µM,?,–,?,?,–
CC(C)CCn1c(/C=C/c2ccccc2)nc2ccccc21,·,4.3µM,·,?,·,·
COc1cccc(-c2nc(-c3ccccc3)no2)c1,?,?,?,11µM,?,?
CC(C)CS(=O)(=O)c1oc(-c2ccc(F)cc2)nc1S(=O)(=O)c1ccccc1,·,–,·,–,·,·
Nc1c(S(N)(=O)=O)cc(S(N)(=O)=O)cc1S(N)(=O)=O,·,·,·,–[9.22 µM],·,·
COc1cccc(C(=O)Nc2c(F)c(F)c(F)c(F)c2F)c1,–,–,–,–,–,–
O=C(O)CCC(=O)Nc1ccc(C(=O)OCC(=O)c2ccc(Cl)cc2Cl)cc1,–,13µM,–,·,–,–
CCOc1ccccc1-n1ccnc(NCc2ccc(F)cc2)c1=O,·,–,·,·,·,·
Cc1cccc(-c2nc3scc(CCNS(=O)(=O)c4ccc5c(c4)OCCO5)n3n2)c1,·,–,·,·,·,·
CCN(CC)CCCNc1ncnc2c1cnn2-c1ccc(C)c(C)c1,·,15µM,·,·,·,·
CCOc1ccc(N(CC)S(=O)(=O)N2CCCC(C(=O)NCc3ccccc3Cl)C2)cc1 (stereo unspecified),·,–,·,·,·,·
N/C(=N\OCc1ccccc1)c1nonc1N,?,?,?,?,–,?
CCc1ccc(OCC(=O)Nc2ncn[nH]2)c(Br)c1,·,1.07µM,·,?,·,·
SMILES,Rab9 prom act,FLuc counter,NPC1 prom act,SMN2 splice up,p53 reactivation,ELG1 genotoxic
CN(C)C(=O)CCc1nc(-c2ccc(C(C)(C)C)cc2)no1,3.16µM,5.36µM,2.51µM,–,–,?
Cc1cccc(NC(=O)CSc2ncc(-c3ccc(Br)cc3)[nH]2)c1,·,–,·,–,·,·
COc1ccccc1N1C(=N)S/C(=C\c2ccc(-c3ccccc3C(=O)O)o2)C1=O,–,?,–,–,–,–
CSc1ccc(/C=C(\C#N)C(=O)NC2CCCCC2)cc1,–,–,–,–[1.84 µM],–,–
COc1cc(NC(=O)CSc2nc3nc(C)c(Cc4ccccc4)c(C)n3n2)cc(OC)c1OC,·,–,·,·,·,·
CC(C)CCn1c(O)c(N=Nc2ccccn2)c2ccccc21,–,–,–,–[1.84 µM],–,–
